Laboratory results taken from PubChem BioAssay (EPA / NIEHS).
Several values for one entry are separate records, joined by “and”; a condition that tells them apart may be missing. Identical values can stand only once. Results filed as inconclusive are left out. Activity calls are given as the source filed them. How the source made its calls, unless noted: active means hit-call score of the fitted dose curve at least 0.9, where 1 is the maximum; inactive means score below 0.9.

Key:
[1] = CCTE_Shafer_MEA_acute_AB: CCTE's Alamar Blue Assay for Cytotoxicity in the Neural Acute Assay, Shafer Lab (AID 2284069; active means hit-call score of the fitted dose curve at least 0.9, where 1 is the maximum;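 further: active compounds lower the viability signal compared with DMSO wells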)
In short: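 Read-out: resazurin fluorescence (ex 544, em 590 nm) after CTB reagent at 1:6 dilution in fresh media. Cells: primary rat cortical neuron networks, DIV 13 or 15, chemically exposed on MEA plates; DMSO as negative control/baseline.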

[2] = CCTE_Shafer_MEA_acute_LDH: CCTE's Lactate Dehydrogenase Assay for Cytotoxicity in the Neural Acute Assay, Shafer Lab (AID 2284086; active means hit-call score of the fitted dose curve at least 0.9, where 1 is the maximum;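 further: active means LDH release rises above DMSO vehicle level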)
In short: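 LDH released during 40 min compound exposure of primary rat cortical cultures, quantified by absorbance at 490 nm in collected medium. Fitting direction positive versus DMSO vehicle.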

[3] = BSK_BT_PBMCCytotoxicity: PBMC Cytotoxicity Assessment in the BioMAP Diversity Plus: BT Assay (AID 2284225); conditions: primary human B cells with PBMC;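 further: PBMC viability measured by Alamar Blue dye reduction fluorescence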
In short: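 Viability by Alamar Blue reduction (6 h, ex/em 546/580 nm) after 90 h culture of SEB/TSST-1-activated PBMC (20 ng/mL each) given compound 1 h before activation. DMSO served as baseline for curve fitting.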

[4] = read-out: Secreted IgG (sIgG), gene 3500; assay: BSK_BT_sIgG: BioMAP Diversity Plus: BT Assay for Secreted IgG (sIgG) Biomarker Activity (AID 2284226); conditions: primary human B cells with PBMC
In short: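 ELISA quantitation of secreted IgG from human B cells co-cultured with PBMC, sampled 24 h post-dosing. Values fitted relative to DMSO vehicle as baseline, positive fitting direction.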

[5] = BSK_BT_Bcell_Proliferation: Viability Assessment in the BioMAP Diversity Plus: BT Assay for B cell Proliferation (AID 2284227); conditions: primary human B cells with PBMC
In short: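 Read-out is absorbance at 560 nm from sulforhodamine B staining of total protein, reflecting relative cell numbers in a human B cell and PBMC co-culture after 72 h of chemical exposure. Values were referenced to DMSO.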

[6] = read-out: Interleukin 6 (IL6), IL6 (gene 3569); assay: BSK_BT_xIL6: BioMAP Diversity Plus: BT Assay for Interleukin 6 (IL6) Biomarker Activity (AID 2284228); conditions: primary human B cells with PBMC
In short: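 IL-6 secretion measured (Luminex xMAP) in human primary B cell + PBMC co-culture at 24 h of chemical exposure; DMSO served as negative control and activity baseline, with curves fitted for increase.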

[7] = read-out: Interleukin 17A (IL17A), IL17A (gene 3605); assay: BSK_BT_xIL17A: BioMAP Diversity Plus: BT Assay for Interleukin 17A (IL17A) Biomarker Activity (AID 2284229); conditions: primary human B cells with PBMC
In short: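 Human primary B cells plus PBMC, treated 24 h with chemicals; supernatant IL-17A quantified on Luminex xMAP beads. Gain of signal over DMSO control scored as activity.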

[8] = read-out: Tumor necrosis factor (Homo sapiens) (UniProt P01375); assay: BSK_BT_xTNFa: BioMAP Diversity Plus: BT Assay for Tumor necrosis factor alpha (TNF-alpha) Biomarker Activity (AID 2284230); conditions: primary human B cells with PBMC
In short: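 Human primary co-culture of B cells and peripheral blood mononuclear cells; TNF-alpha in supernatant, 24 h post-dose, Luminex multiplex; DMSO = baseline.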

[9] = read-out: Vascular cell adhesion molecule 1 (VCAM1), VCAM1 (gene 7412); assay: BSK_MyoF_VCAM1: BioMAP Diversity Plus: MyoF Assay for Vascular cell adhesion molecule 1 (VCAM1) Biomarker Activity (AID 2284231); conditions: primary human lung fibroblasts
In short: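 VCAM-1 levels, lung fibroblasts, ELISA, 24 h exposure, increase scored relative to DMSO.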

[10] = read-out: Collagen I, COL1A1 (gene 1277); assay: BSK_MyoF_CollagenI: BioMAP Diversity Plus: MyoF Assay for Collagen I Biomarker Activity (AID 2284238); conditions: primary human lung fibroblasts
In short: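 Measured by ELISA: Collagen I from human lung fibroblasts 24 h after compound addition, analysed for signal gain with DMSO as baseline; overt toxicity read from SRB staining of parallel cultures at the same time.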

[11] = CCTE_Mundy_HCI_hNP1_Casp3_7: CCTE's Caspase-Glo 3/7 Assay in human neuroprogenitor cells for Apoptosis, Mundy Lab (AID 2284240)
In short: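 Apoptosis is scored by activated caspase-3/7 luminescence in WA09-derived neural progenitor cells, measured 26.5 h after chemical dosing. Values represent gain of signal relative to DMSO vehicle.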

[12] = read-out: Collagen III, COL3A1 (gene 1281); assay: BSK_MyoF_CollagenIII: BioMAP Diversity Plus: MyoF Assay for Collagen III Biomarker Activity (AID 2284239); conditions: primary human lung fibroblasts
In short: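 Multiplexed cell assay in lung fibroblasts, harvested at 24 h post-dose. Collagen III detected by ELISA, with positive-direction fitting relative to DMSO vehicle.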

Measured: AC50

Chain of Tumor necrosis factor (Homo sapiens) (P01375 whole entry, looked up): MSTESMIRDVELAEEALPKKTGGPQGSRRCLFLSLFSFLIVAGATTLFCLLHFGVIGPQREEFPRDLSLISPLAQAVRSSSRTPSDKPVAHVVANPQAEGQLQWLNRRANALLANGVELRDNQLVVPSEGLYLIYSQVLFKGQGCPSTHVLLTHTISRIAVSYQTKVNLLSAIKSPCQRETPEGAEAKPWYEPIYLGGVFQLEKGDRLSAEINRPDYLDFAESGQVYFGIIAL

CCN=C1C=CC(=C(c2ccc(N(CC)CC)cc2)c2ccc(N(CC)CC)cc2)c2ccccc21
active: [1] 6.86 µM
inactive: [2]

O=C(O)C(F)(F)C(F)(F)C(F)(F)OC(F)(C(F)(F)F)C(F)(F)F
inactive: [3] | [4] | [5] | [6] | [7] | [8] | [9] | [10] | [11]

NS(=O)(=O)C(F)(F)C(F)(F)C(F)(F)C(F)(F)C(F)(F)C(F)(F)F
inactive: [3] | [4] | [5] | [6] | [7] | [9] | [10]

CC1=CC2C3C=CC(C3)C2C1C (stereo unspecified)
inactive: [3] | [5] | [7] | [8] | [9] | [10] | [12]
active: [4] 20 µM | [6] 16.7 µM

Nc1cc([N+](=O)[O-])cc(Cl)c1O
inactive: [3] | [4] | [5] | [6] | [7] | [9] | [10]

O=C=Nc1cccc2c(N=C=O)cccc12
active: [4] 12 µM
inactive: [3] | [5] | [6] | [7] | [8] | [9] | [10]

O=C(O)CCC(F)(F)C(F)(F)C(F)(F)F
inactive: [3] | [4] | [5] | [6] | [7] | [8] | [9] | [10] | [11]

O=C(Cl)C(F)(F)C(F)(F)C(F)(F)C(F)(F)C(F)(F)C(F)(F)F
inactive: [3] | [4] | [5] | [6] | [7] | [9] | [10] | [12]

CCN(CC)c1ccc2c(c1)Oc1cc(N(CC)CC)ccc1C21OC(=O)c2ccccc21
active: [3] 6.15 µM | [4] 6.43 µM | [5] 6.1 µM | [6] 10 µM
inactive: [7] | [8] | [9] | [10]

NCC(F)(F)C(F)(F)C(F)(F)C(F)(F)C(F)(F)C(F)(F)F
inactive: [3] | [4] | [5] | [6] | [7] | [8] | [9] | [10] | [12]

CCN(CC)c1ccc(C=O)c(O)c1
active: [4] 20 µM
inactive: [3] | [5] | [6] | [7] | [8] | [9] | [10]

COC(F)(C(F)F)C(F)(F)F (stereo unspecified)
inactive: [3] | [4] | [5] | [6] | [7] | [9] | [10] | [12]

C[Si](Cl)(Cl)CCC(F)(F)C(F)(F)C(F)(F)C(F)(F)C(F)(F)C(F)(F)F
inactive: [3] | [4] | [5] | [6] | [7] | [9] | [10]

O=C=NCc1cccc(CN=C=O)c1
inactive: [3] | [4] | [5] | [6] | [7] | [8] | [9] | [10] | [12]

OCC(O)CC(F)(F)C(F)(F)C(F)(F)C(F)(F)C(F)(F)C(F)(F)C(F)(F)C(F)(F)F (stereo unspecified)
inactive: [3] | [4] | [5] | [6] | [7] | [9] | [10] | [12]

Cc1ccc(O)c(-n2nc3ccccc3n2)c1
inactive: [3] | [4] | [5] | [6] | [7] | [9] | [10]

Cc1cnccn1
active: [4] 5.22 µM
inactive: [3] | [5] | [6] | [7] | [9] | [10]

O=C1C=CC(=O)N1c1ccc(Cc2ccc(N3C(=O)C=CC3=O)cc2)cc1
active: [3] 4.43 µM | [4] 2.18 µM | [5] 3.64 µM | [6] 3.09 µM | [7] 1.99 µM | [9] 3.05 µM | [10] 2.69 µM | [12] 3.46 µM

O=C(F)C1(F)C(F)(F)C(F)(F)C(F)(F)C(F)(F)C1(F)F
inactive: [3] | [4] | [5] | [6] | [7] | [8] | [9] | [10] | [11]

Cc1cc(O)c(C(C)(C)C)cc1C(C)(C)C
active: [3] 26.5 µM | [4] 12.9 µM | [5] 26.1 µM | [6] 17.2 µM | [7] 20 µM | [9] 3.83 µM | [10] 4.19 µM

O=C(c1ccccc1)c1ccc(O)cc1O
inactive: [3] | [4] | [5] | [6] | [7] | [8] | [9] | [10] | [12]

CCN(CC)c1ccc(N=Nc2ccccc2)cc1
inactive: [3] | [12]
active: [4] 18 µM | [5] 30.3 µM | [6] 20 µM | [7] 20 µM | [9] 20 µM | [10] 20 µM

CN(C(=O)C(F)(F)C(F)(F)C(F)(F)F)[Si](C)(C)C
inactive: [3] | [4] | [5] | [6] | [7] | [9] | [10]

CC(C)CCCC(C)CCO (stereo unspecified)
active: [9] 29.9 µM | [10] 31.6 µM
inactive: [3] | [4] | [5] | [6] | [7]

O=S(=O)(Cl)C(F)(F)C(F)(F)C(F)(F)C(F)(F)C(F)(F)C(F)(F)C(F)(F)C(F)(F)F
inactive: [4] | [5] | [6] | [7] | [9] | [10]
active: [3] 8.8 µM and 16.2 µM

C[C@]12CC[C@H]3C(=CCc4cc(O)ccc43)[C@@H]1CCC2=O
active: [4] 29.1 µM | [5] 26.1 µM
inactive: [3] | [6] | [7] | [9] | [10] | [12]

NCC(F)(F)C(F)(F)C(F)(F)C(F)(F)C(F)(F)C(F)(F)C(F)(F)C(F)(F)F
inactive: [3] | [4] | [5] | [6] | [7] | [9] | [10]

CC(C)(C)c1cc(CCC(=O)NCCCCCCNC(=O)CCc2cc(C(C)(C)C)c(O)c(C(C)(C)C)c2)cc(C(C)(C)C)c1O
inactive: [3] | [5] | [6] | [7] | [9] | [10]
active: [4] 1.98 µM

Brc1nc2ccccc2s1
inactive: [3] | [4] | [5] | [7] | [9] | [10]
active: [6] 0.338 µM

CCOC(C=C(C)CCC=C(C)C)OCC
inactive: [3] | [4] | [5] | [6] | [7]
active: [9] 27 µM | [10] 30 µM

Cc1cc(C)c(O)c(C(C)(C)C)c1
inactive: [3] | [4] | [5] | [6] | [7] | [8]
active: [9] 34.2 µM | [10] 30.6 µM

CCOC(=O)CC(=O)C(F)(F)C(F)(F)F
inactive: [3] | [4] | [5] | [6] | [7] | [9] | [10] | [12]

Cc1ccc(S(=O)(=O)C(I)I)cc1
active: [3] 4.06 µM | [4] 2.03 µM | [5] 2.97 µM | [6] 2.82 µM | [7] 2.36 µM | [8] 4.64 µM | [9] 7.94 µM | [10] 8.3 µM | [12] 10.5 µM

O=C(O)CCC(F)(F)C(F)(F)C(F)(F)C(F)(F)C(F)(F)C(F)(F)C(F)(F)F
active: [4] 3.33 µM and 5.61 µM
inactive: [3] | [5] | [6] | [7] | [8] | [9] | [10] | [12] | [11]

FC(F)(F)C(F)(F)C(F)(F)CC1CO1 (stereo unspecified)
inactive: [3] | [4] | [5] | [6] | [7] | [9] | [10]

O=C1c2c(O)ccc(Nc3ccc(CCO)cc3)c2C(=O)c2c([N+](=O)[O-])ccc(O)c21
active: [3] 20 µM | [4] 29.9 µM | [5] 15.5 µM | [9] 20 µM | [10] 28.9 µM
inactive: [6] | [7] | [8]

CCN(CC)c1ccc(C=O)cc1
inactive: [3] | [4] | [5] | [6] | [7] | [8] | [9] | [10]
